Binding signal data for 2 sequences are collected here from publication PMC7862700, “An all-to-all approach to the identification of sequence-specific readers for epigenetic DNA modifications on cytosine”.

Holding throughout (test): DAPPL (digital affinity profiling via proximity ligation, sequencing); 10 mM Tris-HCl pH 7.5, 50 mM NaCl, 1 mM DTT, 4% glycerol, room temperature, 30 min; GST-TFs on glutathione beads, 16-mer random dsDNA library, 0.1% formaldehyde crosslink after washing; high values mean tight binding
Details in all cases: protein: recombinant; tags: N-terminal GST; dsDNA, one strand shown

The target in one assay is T1, FLI1 (Homo sapiens, UniProt Q01543 1-452).
T1 sequence: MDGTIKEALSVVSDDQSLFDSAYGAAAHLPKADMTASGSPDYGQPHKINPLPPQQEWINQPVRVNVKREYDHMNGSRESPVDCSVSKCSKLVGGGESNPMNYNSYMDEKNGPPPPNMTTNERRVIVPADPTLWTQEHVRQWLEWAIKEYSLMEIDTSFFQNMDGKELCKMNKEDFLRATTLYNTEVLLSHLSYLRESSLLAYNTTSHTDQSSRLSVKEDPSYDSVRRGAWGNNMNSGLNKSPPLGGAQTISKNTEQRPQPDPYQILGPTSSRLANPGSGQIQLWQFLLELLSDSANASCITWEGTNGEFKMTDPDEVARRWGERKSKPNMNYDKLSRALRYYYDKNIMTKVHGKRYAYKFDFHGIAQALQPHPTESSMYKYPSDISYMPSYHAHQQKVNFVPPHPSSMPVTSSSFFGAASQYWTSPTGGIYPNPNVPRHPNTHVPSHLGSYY
Put shortly: (§1)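 Binding signal is given per hexamer as its read frequency for a factor divided by its frequency in the tag-only sample. GST-fused human transcription factors were expressed in yeast, captured on glutathione beads, barcoded with DNA and pooled with that sample, then incubated with 200 nmole of a 16-mer random double-stranded DNA library in Tris/NaCl/DTT/glycerol buffer for 30 min at room temperature. The pools were then washed, crosslinked, proximity-ligated, amplified by PCR and sequenced on an Illumina NextSeq500.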

In the next assay the target is T2, ELK1 (Homo sapiens, UniProt P19419 1-428).
T2 sequence: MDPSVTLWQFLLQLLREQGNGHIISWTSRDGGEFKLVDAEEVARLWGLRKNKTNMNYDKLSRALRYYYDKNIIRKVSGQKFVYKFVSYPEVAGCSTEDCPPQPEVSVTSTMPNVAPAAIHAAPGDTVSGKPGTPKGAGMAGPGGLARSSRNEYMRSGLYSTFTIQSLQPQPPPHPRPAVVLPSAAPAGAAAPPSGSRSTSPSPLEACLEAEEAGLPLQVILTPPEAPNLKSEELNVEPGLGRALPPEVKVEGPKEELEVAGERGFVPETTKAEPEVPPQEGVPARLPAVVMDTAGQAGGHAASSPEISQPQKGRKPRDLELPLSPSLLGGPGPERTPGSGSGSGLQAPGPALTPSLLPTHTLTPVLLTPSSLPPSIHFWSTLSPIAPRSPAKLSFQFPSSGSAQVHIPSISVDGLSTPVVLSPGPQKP
Put shortly:
as §1

Another assay has as its target T3, GABPA (Homo sapiens, UniProt Q06546 1-454).
T3 sequence: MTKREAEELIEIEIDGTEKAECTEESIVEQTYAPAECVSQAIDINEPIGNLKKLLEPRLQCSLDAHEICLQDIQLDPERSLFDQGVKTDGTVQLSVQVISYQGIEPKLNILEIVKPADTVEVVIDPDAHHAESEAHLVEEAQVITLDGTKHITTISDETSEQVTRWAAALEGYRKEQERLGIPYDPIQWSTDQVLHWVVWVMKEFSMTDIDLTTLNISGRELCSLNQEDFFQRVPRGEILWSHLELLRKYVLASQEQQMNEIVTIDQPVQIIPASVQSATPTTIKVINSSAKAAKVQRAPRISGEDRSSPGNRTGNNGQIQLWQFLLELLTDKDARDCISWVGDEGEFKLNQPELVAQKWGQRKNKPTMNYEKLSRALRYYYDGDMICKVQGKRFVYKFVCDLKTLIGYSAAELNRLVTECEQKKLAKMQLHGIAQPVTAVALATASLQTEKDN
The method, boiled down:
as §1

Another assay has as its target T4, ERG (Homo sapiens, UniProt P11308 1-479).
T4 sequence: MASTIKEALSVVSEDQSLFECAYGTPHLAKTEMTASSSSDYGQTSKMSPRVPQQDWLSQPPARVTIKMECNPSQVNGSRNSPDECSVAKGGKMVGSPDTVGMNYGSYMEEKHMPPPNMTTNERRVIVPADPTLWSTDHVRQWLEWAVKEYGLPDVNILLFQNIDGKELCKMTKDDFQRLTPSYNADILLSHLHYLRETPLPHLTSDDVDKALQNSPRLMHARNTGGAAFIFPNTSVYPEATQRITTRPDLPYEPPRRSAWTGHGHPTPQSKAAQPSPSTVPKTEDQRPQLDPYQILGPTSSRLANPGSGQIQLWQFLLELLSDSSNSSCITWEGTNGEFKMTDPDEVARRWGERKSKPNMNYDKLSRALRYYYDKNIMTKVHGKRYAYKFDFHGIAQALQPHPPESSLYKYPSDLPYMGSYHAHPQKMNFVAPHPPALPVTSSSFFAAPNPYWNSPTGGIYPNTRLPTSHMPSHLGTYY
The method, boiled down:
as §1

The next assay concerns the target ELF1 (Homo sapiens, UniProt P32519 1-619). Put shortly:
as §1

The target of another assay is SPI1 (Homo sapiens, UniProt P17947 1-270). Put shortly: as §1
For another assay, the target named is SPIB (Homo sapiens, UniProt Q01892 1-262). Put shortly:
as §1

A further assay has as its target T5, ELK3 (Homo sapiens, UniProt P41970 1-407).
T5 sequence: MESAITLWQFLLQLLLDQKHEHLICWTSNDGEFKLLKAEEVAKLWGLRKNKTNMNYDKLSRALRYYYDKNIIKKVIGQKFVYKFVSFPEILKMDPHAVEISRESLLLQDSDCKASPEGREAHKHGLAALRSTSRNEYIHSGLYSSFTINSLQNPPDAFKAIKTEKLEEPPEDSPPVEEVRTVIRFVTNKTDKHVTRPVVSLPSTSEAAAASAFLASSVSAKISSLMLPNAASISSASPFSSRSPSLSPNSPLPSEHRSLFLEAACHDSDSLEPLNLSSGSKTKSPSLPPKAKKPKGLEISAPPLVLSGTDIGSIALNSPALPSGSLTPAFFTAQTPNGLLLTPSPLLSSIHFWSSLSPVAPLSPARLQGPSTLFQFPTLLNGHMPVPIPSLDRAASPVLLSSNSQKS
Put shortly:
as §1

The next assay has as its target T6, FEV (Homo sapiens, UniProt Q99581 1-238).
T6 sequence: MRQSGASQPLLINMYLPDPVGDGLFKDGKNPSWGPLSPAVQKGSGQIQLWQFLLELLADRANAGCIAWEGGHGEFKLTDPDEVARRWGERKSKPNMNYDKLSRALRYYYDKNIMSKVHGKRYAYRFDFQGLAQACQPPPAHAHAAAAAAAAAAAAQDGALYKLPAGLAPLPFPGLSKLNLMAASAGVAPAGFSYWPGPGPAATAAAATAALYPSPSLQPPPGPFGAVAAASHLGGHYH
The method, boiled down:
as §1

The next assay concerns the target ETV5 (Homo sapiens, UniProt P41161 1-510). The method, boiled down:
as §1

The target in a further assay is T7, SPIC (Homo sapiens, UniProt Q8N5J4 1-248).
T7 sequence: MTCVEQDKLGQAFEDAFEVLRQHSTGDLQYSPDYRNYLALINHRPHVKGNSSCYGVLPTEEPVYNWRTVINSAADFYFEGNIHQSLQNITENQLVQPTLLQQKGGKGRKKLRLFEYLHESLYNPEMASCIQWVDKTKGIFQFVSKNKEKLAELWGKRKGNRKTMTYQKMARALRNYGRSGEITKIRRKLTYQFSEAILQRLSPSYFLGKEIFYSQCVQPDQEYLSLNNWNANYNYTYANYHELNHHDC
The method, boiled down:
as §1

A further assay addresses ELF4 (Homo sapiens, UniProt Q99607 1-663). Put shortly: as §1
The target in the next assay is T8, ELK4 (Homo sapiens, UniProt P28324-2 1-405).
T8 sequence: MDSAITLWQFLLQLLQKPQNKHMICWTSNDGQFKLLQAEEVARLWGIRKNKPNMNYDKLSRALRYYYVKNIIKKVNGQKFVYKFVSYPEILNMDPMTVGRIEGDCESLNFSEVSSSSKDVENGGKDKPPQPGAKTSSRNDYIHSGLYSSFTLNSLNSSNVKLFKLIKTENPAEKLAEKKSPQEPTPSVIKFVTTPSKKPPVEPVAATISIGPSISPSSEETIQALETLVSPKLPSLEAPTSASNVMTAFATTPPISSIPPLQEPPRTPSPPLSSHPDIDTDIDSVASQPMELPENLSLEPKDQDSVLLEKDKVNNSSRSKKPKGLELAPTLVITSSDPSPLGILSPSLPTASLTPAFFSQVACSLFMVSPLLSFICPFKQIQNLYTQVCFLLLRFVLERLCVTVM
The method, boiled down: as §1

The target in a further assay is T9, ETV2 (Homo sapiens, UniProt O00321 1-342).
T9 sequence: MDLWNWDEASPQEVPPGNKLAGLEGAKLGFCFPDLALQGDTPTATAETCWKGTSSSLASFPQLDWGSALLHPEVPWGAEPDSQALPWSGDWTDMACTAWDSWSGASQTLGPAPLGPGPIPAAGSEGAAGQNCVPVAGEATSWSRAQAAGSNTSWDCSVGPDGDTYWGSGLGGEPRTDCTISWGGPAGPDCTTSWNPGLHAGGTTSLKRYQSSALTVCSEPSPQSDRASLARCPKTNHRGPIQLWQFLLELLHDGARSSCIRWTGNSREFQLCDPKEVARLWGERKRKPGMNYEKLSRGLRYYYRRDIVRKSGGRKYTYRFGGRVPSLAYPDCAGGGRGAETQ
Put shortly: as §1

The next assay has as its target ETV1 (Homo sapiens, UniProt P50549 1-477). The method, boiled down:
as §1

In the next assay the target is T10, EHF (Homo sapiens, UniProt Q9NZC4 1-300).
T10 sequence: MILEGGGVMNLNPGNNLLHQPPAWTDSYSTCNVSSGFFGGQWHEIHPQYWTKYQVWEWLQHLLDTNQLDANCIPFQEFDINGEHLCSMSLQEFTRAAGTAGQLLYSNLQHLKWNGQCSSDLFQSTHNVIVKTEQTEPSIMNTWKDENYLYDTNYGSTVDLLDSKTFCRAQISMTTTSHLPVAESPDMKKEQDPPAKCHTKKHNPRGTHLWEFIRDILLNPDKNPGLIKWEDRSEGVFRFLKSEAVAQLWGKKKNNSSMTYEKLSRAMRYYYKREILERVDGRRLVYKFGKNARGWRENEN
Put shortly: as §1

Sequence of ETV5 (P41161 whole entry): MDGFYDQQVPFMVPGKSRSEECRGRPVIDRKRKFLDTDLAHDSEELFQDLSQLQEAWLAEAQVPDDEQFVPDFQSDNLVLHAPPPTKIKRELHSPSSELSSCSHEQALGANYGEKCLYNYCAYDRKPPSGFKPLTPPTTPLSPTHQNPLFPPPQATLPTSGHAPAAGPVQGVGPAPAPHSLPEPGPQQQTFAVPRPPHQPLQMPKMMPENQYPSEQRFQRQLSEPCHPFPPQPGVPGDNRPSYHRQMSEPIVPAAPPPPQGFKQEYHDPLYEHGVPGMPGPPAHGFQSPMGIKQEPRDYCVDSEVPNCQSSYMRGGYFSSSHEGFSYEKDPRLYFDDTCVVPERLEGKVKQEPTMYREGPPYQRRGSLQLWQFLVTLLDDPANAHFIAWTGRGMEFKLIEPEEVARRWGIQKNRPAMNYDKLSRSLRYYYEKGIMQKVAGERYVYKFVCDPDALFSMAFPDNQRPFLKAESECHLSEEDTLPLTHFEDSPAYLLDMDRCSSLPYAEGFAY
Sequence of ELF4 (Q99607 whole entry): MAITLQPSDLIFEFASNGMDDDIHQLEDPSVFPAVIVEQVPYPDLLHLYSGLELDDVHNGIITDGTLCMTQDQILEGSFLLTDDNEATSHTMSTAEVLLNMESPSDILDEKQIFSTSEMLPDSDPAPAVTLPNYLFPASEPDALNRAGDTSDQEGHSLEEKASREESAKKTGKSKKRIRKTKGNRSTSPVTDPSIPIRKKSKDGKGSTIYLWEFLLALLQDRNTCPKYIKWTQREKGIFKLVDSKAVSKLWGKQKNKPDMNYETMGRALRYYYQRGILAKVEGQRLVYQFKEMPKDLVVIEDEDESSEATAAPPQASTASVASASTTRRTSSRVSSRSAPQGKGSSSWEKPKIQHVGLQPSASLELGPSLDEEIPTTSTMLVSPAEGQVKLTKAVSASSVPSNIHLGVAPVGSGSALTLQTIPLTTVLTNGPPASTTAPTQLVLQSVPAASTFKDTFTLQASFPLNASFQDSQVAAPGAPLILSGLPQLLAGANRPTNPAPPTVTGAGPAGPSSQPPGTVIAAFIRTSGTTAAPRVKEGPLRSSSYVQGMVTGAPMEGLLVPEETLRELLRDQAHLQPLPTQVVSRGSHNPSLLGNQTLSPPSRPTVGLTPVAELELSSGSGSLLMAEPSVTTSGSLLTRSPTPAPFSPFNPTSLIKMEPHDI
Sequence of ELF1 (P32519 whole entry): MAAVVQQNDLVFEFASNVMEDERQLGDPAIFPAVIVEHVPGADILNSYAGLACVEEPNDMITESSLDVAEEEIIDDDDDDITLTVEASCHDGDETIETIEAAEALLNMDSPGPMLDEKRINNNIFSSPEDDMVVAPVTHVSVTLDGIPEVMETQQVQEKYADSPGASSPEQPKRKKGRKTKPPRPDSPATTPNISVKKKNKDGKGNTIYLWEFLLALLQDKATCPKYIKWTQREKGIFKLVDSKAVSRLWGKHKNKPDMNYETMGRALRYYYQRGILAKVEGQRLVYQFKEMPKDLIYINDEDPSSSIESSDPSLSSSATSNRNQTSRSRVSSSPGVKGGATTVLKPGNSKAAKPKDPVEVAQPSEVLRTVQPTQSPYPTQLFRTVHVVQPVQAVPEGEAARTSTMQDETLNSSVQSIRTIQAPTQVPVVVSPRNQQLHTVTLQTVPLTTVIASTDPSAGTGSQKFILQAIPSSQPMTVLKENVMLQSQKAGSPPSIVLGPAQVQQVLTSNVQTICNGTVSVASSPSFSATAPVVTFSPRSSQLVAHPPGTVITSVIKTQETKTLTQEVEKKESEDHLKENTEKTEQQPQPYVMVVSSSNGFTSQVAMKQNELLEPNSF
Sequence of SPIB (Q01892 whole entry): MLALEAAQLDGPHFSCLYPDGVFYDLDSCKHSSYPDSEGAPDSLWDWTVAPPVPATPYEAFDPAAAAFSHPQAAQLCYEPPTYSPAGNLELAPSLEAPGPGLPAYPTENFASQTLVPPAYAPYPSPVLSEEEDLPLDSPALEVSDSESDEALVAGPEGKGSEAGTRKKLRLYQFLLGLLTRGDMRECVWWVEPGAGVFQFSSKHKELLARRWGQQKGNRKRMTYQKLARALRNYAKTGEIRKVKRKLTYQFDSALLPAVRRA
Sequence of ETV1 (P50549 whole entry): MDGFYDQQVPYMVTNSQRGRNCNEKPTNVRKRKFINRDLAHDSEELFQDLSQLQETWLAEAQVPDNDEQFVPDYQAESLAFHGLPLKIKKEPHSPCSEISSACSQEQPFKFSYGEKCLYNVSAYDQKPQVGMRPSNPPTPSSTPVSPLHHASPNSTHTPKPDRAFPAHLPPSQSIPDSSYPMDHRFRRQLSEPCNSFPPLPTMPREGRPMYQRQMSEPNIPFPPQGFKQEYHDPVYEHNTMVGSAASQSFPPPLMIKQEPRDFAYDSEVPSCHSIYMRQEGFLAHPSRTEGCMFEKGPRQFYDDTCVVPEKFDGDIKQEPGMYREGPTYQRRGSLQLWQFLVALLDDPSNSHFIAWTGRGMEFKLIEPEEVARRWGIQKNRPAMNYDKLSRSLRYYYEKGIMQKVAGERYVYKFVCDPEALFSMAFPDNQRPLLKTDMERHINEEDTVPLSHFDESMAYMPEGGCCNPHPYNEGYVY

Consider ACCCTG, for which the binding signal in the assay with FLI1 was 1.05 fold enrichment (6-mer frequency, TF over GST control); in the assay with ELK1 it was 1.09 fold enrichment (6-mer frequency, TF over GST control); in the assay with GABPA, 1.06 fold enrichment (6-mer frequency, TF over GST control); with ERG it was 1.05 fold enrichment (6-mer frequency, TF over GST control); in the assay with ELF1, 1.13 fold enrichment (6-mer frequency, TF over GST control); in the assay with SPI1, 1.05 fold enrichment (6-mer frequency, TF over GST control). For the same sequence, the binding signal in the assay with SPIB is 1.09 fold enrichment (6-mer frequency, TF over GST control); with ELK3 it was 1.24 fold enrichment (6-mer frequency, TF over GST control); with FEV it was 1.02 fold enrichment (6-mer frequency, TF over GST control); in the assay with ETV5 it was 1.01 fold enrichment (6-mer frequency, TF over GST control); with SPIC, 1.1 fold enrichment (6-mer frequency, TF over GST control); with ELF4, 1.16 fold enrichment (6-mer frequency, TF over GST control). Also, the binding signal was 1.18 fold enrichment (6-mer frequency, TF over GST control) in the assay with ELK4; 1.05 fold enrichment (6-mer frequency, TF over GST control) with ETV2; 1.09 fold enrichment (6-mer frequency, TF over GST control) in the assay with ETV1.
Consider CATGGG, for which the binding signal with FLI1 was 1.04 fold enrichment (6-mer frequency, TF over GST control); with ELK1, 1.07 fold enrichment (6-mer frequency, TF over GST control); with GABPA, 1.04 fold enrichment (6-mer frequency, TF over GST control); with ERG it was 1.07 fold enrichment (6-mer frequency, TF over GST control); with ELF1, 1.05 fold enrichment (6-mer frequency, TF over GST control); with EHF, 1.03 fold enrichment (6-mer frequency, TF over GST control). Besides, the binding signal with SPI1 was 1.03 fold enrichment (6-mer frequency, TF over GST control); with ELK3, 1.09 fold enrichment (6-mer frequency, TF over GST control); with ETV5 it was 1.01 fold enrichment (6-mer frequency, TF over GST control); with SPIC, 1.05 fold enrichment (6-mer frequency, TF over GST control); with ELF4, 1 fold enrichment (6-mer frequency, TF over GST control); in the assay with ELK4 it was 1.02 fold enrichment (6-mer frequency, TF over GST control). Also, the binding signal with ETV2 is 1.04 fold enrichment (6-mer frequency, TF over GST control).
